Among the data in PubChem BioAssay (EPA / NIEHS) are AC50 and outcome values, retold here.

Results filed as inconclusive are left out. Active and inactive are the calls of the source. How the source made its calls, unless noted: active means hit-call score of the fitted dose curve at least 0.9, where 1 is the maximum; inactive means score below 0.9.

Assay [1] can be described thus: CCTE_Simmons_MITO_basal_resp_rate: CCTE's HepG2 Seahorse XF Respirometric Screening Assay at Basal Respiratory State, Simmons Lab (AID 2284001). The settings on record: actives raise or lower the signal. Put shortly: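 HepG2 cells were given test chemicals at 7 concentrations, 125 nM to 100 uM final, and oxygen consumption rate was read every 6 min (3 min mix, 3 min measure) over 72 min. Basal-phase OCR was fitted bidirectionally against DMSO.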

The nature of assay [2]: CCTE_Simmons_MITO_max_resp_rate: CCTE's HepG2 Seahorse XF Respirometric Screening Assay at Maximal Respiratory State [uncoupled], Simmons Lab (AID 2284002). The settings on record: actives raise or lower the signal. In a few lines: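 Maximal (FCCP-uncoupled) respiration rate in HepG2, from Seahorse kinetic OCR over 72 min at 6 min cycles. Compounds at 125 nM–100 uM final, 7 points, three biological replicates; both directions fit relative to DMSO.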

Assay [3] can be described thus: CCTE_Simmons_MITO_inhib_resp_rate: CCTE's HepG2 Seahorse XF Respirometric Screening Assay at Inhibited Respiratory State [full ETC block], Simmons Lab (AID 2284006). The settings on record: actives raise or lower the signal. Put shortly:
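HepG2 cells on Seahorse XF96; oxygen consumption measured after test compound, then FCCP, then rotenone/antimycin A injections over 72 min. Test chemicals at 7 concentrations, 125 nM–100 uM final. OCR fitted bidirectionally versus DMSO.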

Assay [4] is described as follows: CCTE_Shafer_MEA_acute_spike_number: CCTE's Neural Acute Assay for Total Number of Spikes, Shafer Lab (AID 2284008).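 On AC50: curve fitted for decrease in spike count so AC50 reflects inhibitors.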 In a few lines:
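Total spike count from 40 min recordings before and during compound exposure (0.03-40 uM), given as per-well percent change. Cortical cultures from rat, DIV 13 or 15, 37 C; adaptive detection threshold 8x rms noise.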

Assay [5] can be described thus: CCTE_Shafer_MEA_acute_firing_rate_mean: CCTE's Neural Acute Assay for Mean Firing Rate, Shafer Lab (AID 2284009).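 Further: analyzed for loss of signal so actives lower firing rate relative to DMSO.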 In a few lines:
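Read-out: well-mean spike rate (spikes/recording length/electrodes), % change from 40 min pre-dose baseline to 40 min with compound. Rat cortical cultures, DIV 13 or 15, 37 C; 0.03-40 uM; DMSO as negative control.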

A short description of assay [6]: CCTE_Harrill_HTTr_Viability_MCF7: CCTE's 6-hour Cell Viability Assessment for the High-Throughput Transcriptomics (HTTr) Platform, in MCF-7 cells cultured in DMEM + 10% fetal bovine serum, Harrill Lab (AID 2284010). In a few lines: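 Membrane integrity was scored by high-content imaging of propidium iodide dye exclusion after a 6 h exposure across an eight-point dilution series. Data were fitted bidirectionally relative to DMSO as negative control and baseline.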

Assay [7] is described as follows: CCTE_Simmons_MITO_viability: CellTiter-Glo Viability Assessment for CCTE's HepG2 Seahorse XF Respirometric Screening Assay [post-hoc], Simmons Lab (AID 2284007; active means hit-call score of the fitted dose curve at least 0.9, where 1 is the maximum;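 on AC50: cells exposed to chemical for 90 min before the ATP read; actives lower ATP signal relative to DMSO baseline meaning reduced viability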). In a few lines:
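HepG2 cells from the Seahorse XF respirometry run were exposed 90 min to a 7-point series, 125 nM–100 uM final, DMSO vehicle; ATP content then read by luciferase luminescence. Three biological replicates, technical singles; loss of signal fitted versus DMSO.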
For orientation: In ATP-based viability assays light output follows the ATP content of the culture.

Assay [8] has as its target Nucleoli Translocation, AR (gene 367) (UniProt P10275). The experiment in a line: UPITT_HCI_U2OS_AR_TIF2_Nucleoli_Antagonist: University of Pittsburgh U2OS Androgen Receptor-Transcriptional Intermediary Factor 2 (AR-TIF2) Antagonism High Content Imaging Assay for Nucleoli Translocation (AID 2283997; active means hit-call score of the fitted dose curve at least 0.9, where 1 is the maximum). In a few lines: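 U2OS cells expressing RFP-tagged human AR and GFP-tagged TIF2 were imaged by high-content fluorescence microscopy for red AR signal in the nucleolar region. Compounds were screened at 20 uM final (0.2% DMSO), with activity fitted relative to DHT as baseline.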

The target of assay [9] is Ratio of Nucleoli Translocation and Cytoplasm, AR (gene 367) (UniProt P10275). The experiment in a line: UPITT_HCI_U2OS_AR_TIF2_Nucleoli_Cytoplasm_Ratio_Antagonist: University of Pittsburgh U2OS Androgen Receptor-Transcriptional Intermediary Factor 2 (AR-TIF2) Antagonism High Content Imaging Assay for Ratio of Nucleoli Translocation and Cytoplasm (AID 2283999; active means hit-call score of the fitted dose curve at least 0.9, where 1 is the maximum;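 further: antagonists lower the DHT-driven ratio of nucleolar to cytoplasmic red signal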). Put shortly: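 U2OS cells expressing RFP-tagged human AR and GFP-tagged TIF2; compounds tested at 20 uM final (0.2% DMSO) in primary screen, 0.195–50 uM (0.5% DMSO) for concentration response. Readout: nucleolar-to-cytoplasmic red fluorescence ratio by high-content imaging, fitted relative to DHT.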
Sequence of Ratio of Nucleoli Translocation and Cytoplasm, AR (gene 367) (P10275 whole entry, looked up): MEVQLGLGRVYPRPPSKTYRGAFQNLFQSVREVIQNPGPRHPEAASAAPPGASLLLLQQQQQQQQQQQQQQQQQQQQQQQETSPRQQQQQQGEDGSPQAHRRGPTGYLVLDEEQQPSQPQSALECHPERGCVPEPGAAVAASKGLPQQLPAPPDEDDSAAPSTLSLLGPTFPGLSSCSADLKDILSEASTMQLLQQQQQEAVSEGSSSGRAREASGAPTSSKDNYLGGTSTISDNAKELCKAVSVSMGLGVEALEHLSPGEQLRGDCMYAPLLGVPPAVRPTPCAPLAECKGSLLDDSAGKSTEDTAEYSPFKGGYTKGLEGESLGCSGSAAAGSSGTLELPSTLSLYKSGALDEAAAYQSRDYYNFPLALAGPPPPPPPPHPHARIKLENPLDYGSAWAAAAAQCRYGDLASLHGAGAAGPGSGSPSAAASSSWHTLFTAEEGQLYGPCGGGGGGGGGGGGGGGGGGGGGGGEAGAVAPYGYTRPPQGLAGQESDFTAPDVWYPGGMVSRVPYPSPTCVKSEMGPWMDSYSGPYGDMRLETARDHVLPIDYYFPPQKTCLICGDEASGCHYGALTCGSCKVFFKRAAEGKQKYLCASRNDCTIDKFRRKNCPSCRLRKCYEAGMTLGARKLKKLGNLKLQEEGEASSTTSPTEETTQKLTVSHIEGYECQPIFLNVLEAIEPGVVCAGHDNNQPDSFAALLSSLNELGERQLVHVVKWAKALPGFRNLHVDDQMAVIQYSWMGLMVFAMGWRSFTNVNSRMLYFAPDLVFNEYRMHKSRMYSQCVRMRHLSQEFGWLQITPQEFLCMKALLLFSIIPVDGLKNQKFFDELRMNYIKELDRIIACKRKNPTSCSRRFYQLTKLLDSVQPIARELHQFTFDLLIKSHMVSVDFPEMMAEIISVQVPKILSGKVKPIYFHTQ

Assay [10] shares this target. Nature of the assay: UPITT_HCI_U2OS_AR_TIF2_Nucleoli_Cytoplasm_Ratio_Agonist: University of Pittsburgh U2OS Androgen Receptor-Transcriptional Intermediary Factor 2 (AR-TIF2) Agonism High Content Imaging Assay for Ratio of Nucleoli Translocation and Cytoplasm (AID 2284000; active means hit-call score of the fitted dose curve at least 0.9, where 1 is the maximum;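 further: hits raise the red nucleolar to cytoplasm ratio above vehicle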). In a few lines:
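U2OS cells expressing RFP-tagged human AR and GFP-tagged TIF2 were imaged by high-content fluorescence microscopy. The endpoint is the ratio of nucleolar to cytoplasmic red fluorescence, fitted for gain of signal relative to DMSO. Concentration-response spanned 0.195 to 50 uM final (0.5% DMSO).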

The test system of a further assay is DIO1 (gene 1733). Nature of the assay: CCTE_GLTED_hDIO1: CCTE's human Deiodinase 1 (DIO1) Inhibition Assay, Great Lakes Toxicology and Ecology Division (GLTED) Lab (AID 2283987; active means hit-call score of the fitted dose curve at least 0.9, where 1 is the maximum;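 further: isolated human DIO1 enzyme in a cell-free setup rather than cells; enzyme activity read as free iodide liberated from substrate via Sandell-Kolthoff colorimetry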). Put shortly:
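Inhibition read as reduced iodide release: after 3 h of human DIO1 with chemical, free iodide is quantified colorimetrically (Sandell-Kolthoff cerium/arsenic reaction). Triplicate plates, DMSO baseline.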

Assay [11] can be described thus: TOX21_TR_RXR_BLA_Antagonist_Followup_viability: Viability Assessment in the Tox21 Thyroid Hormone Receptor beta Retinoid X Receptor alpha (RXRa) Antagonism Beta-lactamase (BLA) Follow-Up Assay (AID 2283979; active means hit-call score of the fitted dose curve at least 0.9, where 1 is the maximum). Put shortly:
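RXRa-UAS-bla HEK293T cells seeded 2,500/well in phenol red-free DMEM with 2% charcoal-stripped FBS, attached 5 h, then exposed to compounds at 11 concentrations in triplicate for 16 h at 37C/5% CO2. Viability read by CellTiter-Glo ATP luminescence; bidirectional fit versus DMSO.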

Assay [12] deals with Nucleoli Translocation, AR (gene 367) (UniProt P10275). The experiment in a line: UPITT_HCI_U2OS_AR_TIF2_Nucleoli_Agonist: University of Pittsburgh U2OS Androgen Receptor-Transcriptional Intermediary Factor 2 (AR-TIF2) Agonism High Content Imaging Assay for Nucleoli Translocation (AID 2283998; active means hit-call score of the fitted dose curve at least 0.9, where 1 is the maximum). In a few lines:
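Nucleolar translocation of AR-RFP, with TIF2-GFP coexpressed in human osteosarcoma U2OS, imaged by high-content fluorescence. Compounds tested singly at 20 uM final, confirmed in triplicate, then titrated 0.195–50 uM final; gain-of-signal relative to DMSO.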

Sequence of Nucleoli Translocation, AR (gene 367) (P10275 whole entry, looked up): as above

The AC50 is the concentration giving half of the maximal activity seen. In the case of `CCC(C)c1ccc(O)cc1` (stereo not drawn), the AC50 was 44.3 µM (active) in assay [1], 20 µM (active) in assay [4] and 20 µM (active) in assay [5]. Further, the result in [2], in [3] and in assay [6] was inactive.
Consider `Clc1ccc(C(c2ccc(Cl)cc2)C(Cl)Cl)cc1`, for which the half-maximal activity concentration (AC50) in [4] is 2.95 µM (active); in assay [5], 2.94 µM (active). The result in assay [6] was inactive.
Consider `CCOC(=O)[C@]1(c2ccccc2)Oc2ccccc2[C@@H]1N`, for which the figures for the AC50 in assay [1] and in assay [2] were 43.2 µM (active) and 31.3 µM (active), respectively. The compound was called inactive in assay [3], in assay [7] and in [6].
Take `O=C1CCCO1`: the compound was classed as inactive in assay [8] and in assay [6].
For the compound `CC(C)(OOC(C)(C)c1ccccc1)c1ccccc1`, the AC50 in assay [8] was 38.5 µM (active). Also, the outcome in assay [9], in assay [10], in assay [4], in assay [5] and in assay [6] was inactive.
`CCCCCCCCn1sccc1=O`: the AC50 in the assay on DIO1 (gene 1733) is 54 µM (active); in assay [2], 52 µM (active); in assay [7] it was 74.4 µM (active). For the same compound, the call in [1], in [3], in assay [4], in assay [5] and in assay [6] was inactive.
In the case of `CCN(CC)CCO`, the compound was classed as inactive in assay [4], in [5] and in [6].
`CNC(=O)Oc1cccc2c1OC(C)(C)C2`: the compound was classed as inactive in assay [8], in assay [9] and in assay [6].
`CCNS(=O)(=O)C(F)(F)C(F)(F)C(F)(F)C(F)(F)C(F)(F)C(F)(F)C(F)(F)C(F)(F)F`: the call in assay [8], in [10] and in assay [6] was inactive.
As for `COP(=S)(OC)SCN1C(=O)c2ccccc2C1=O`, the AC50 in the assay with DIO1 (gene 1733) is 50.9 µM (active). The result in assay [6] was inactive.
Consider `CC(C)(C)C(O)(CCc1ccc(Cl)cc1)Cn1cncn1` (stereo not drawn), for which the AC50 in assay [1] was 39.6 µM (active); in [2], 33.4 µM (active); in assay [4], 3.76 µM (active); in assay [5], 3.75 µM (active). Moreover, the call in assay [3], in assay [7] and in [6] was inactive.
As for `N#CC(Br)Br`, the outcome in assay [4], in assay [5] and in assay [6] was inactive.
With `CC(C)COC(=O)c1ccccc1C(=O)OCC(C)C`, the AC50 in assay [1] was 56.3 µM (active); in assay [2] it was 50 µM (active); in assay [4], 7.13 µM (active); in assay [5], 7.16 µM (active). Further, the compound was called inactive in assay [3], in assay [7] and in assay [6].
For `COC(=O)Nc1nc2ccccc2[nH]1`, the compound was called inactive in assay [11], in assay [12], in assay [4], in [5] and in [6].
For `COc1cc(C=O)cc2c1[C@H](COC(N)=O)[C@]1(OC(C)=O)ON2C[C@H]2[C@@H]1N2C(C)=O`, the call in [1], in [2], in assay [3] and in assay [6] was inactive.
As to `CC(C)(O)c1cnn2c(-c3ccc(F)c(-c4c(F)cccc4C#N)c3)cnc2n1`, the result in assay [8], in [12], in assay [10] and in assay [6] was inactive. Further, the values for the AC50 in [4] and in assay [5] were 0.713 µM (active) and 0.789 µM (active), respectively.
